The list is not random: actives were taken first. Their share in the collection is about 3.6%.
esBAF inh: blocks esBAF chromatin remodeling in mouse ES cells | Bmi1-luciferase knock-in reporter, 24 h; 100% = twice the neutral-well signal | reporter increase, % at 12.5 µM | 350,000 tested, 2% active | AID 602393; in the data active = activation above about 40%; inconclusive = no clear call, values can overlap the other calls;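 note: 0% = median of the plate's neutral control wells and 100% = double that signal; a rise in the Bmi1 reporter signal indicates esBAF inhibition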
APOBEC3A inh: blocks human APOBEC3A ssDNA deamination. P31941. recombinant A3A, FAM/TAMRA ssDNA deamination fluorescence. inhibition, % at 20 µM. 330,000 tested, 0.41% active. AID 493011;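 active = at least 40% inhibition at 20 µM here, with at most 30% in a related deaminase screen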;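 note: plate controls were A3A with DMSO for no effect and wells lacking A3A enzyme for full effect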
Target sequence (P31941 whole entry, looked up): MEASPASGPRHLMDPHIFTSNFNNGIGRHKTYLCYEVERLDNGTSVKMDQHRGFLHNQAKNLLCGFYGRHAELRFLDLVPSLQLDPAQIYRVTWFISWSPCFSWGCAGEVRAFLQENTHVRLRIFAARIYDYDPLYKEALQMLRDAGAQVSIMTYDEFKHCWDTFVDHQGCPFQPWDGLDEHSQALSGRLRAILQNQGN
MITF act: increases MITF-driven TRPM1 promoter luciferase signal; SK-MEL-5 TRPM1-promoter luciferase, 24 h; % of positive control, neutral wells = 0; activation, % at 12.5 µM; 300,000 tested, 0.75% active; AID 588334;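 active = mean activation of at least 80% with every replicate also reaching 80%; inconclusive = mean reaches 80% but some replicate falls short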;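 note: 0% = neutral control wells and 100% = parthenolide positive control wells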
APOBEC3G inh: inhibitors of human APOBEC3G DNA deaminase. Q9HC16. recombinant A3G, ssDNA deamination FAM/TAMRA fluorescence. inhibition, % at 20 µM. 330,000 tested, 0.28% active;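 active = inhibition of at least 40% at 20 µM, with no more than 30% in the related APOBEC3A deaminase screen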;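 note: plate controls were DMSO wells with A3G for no effect and wells lacking A3G enzyme for full effect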
PHOSPHO1 inh: inhibitors of human PHOSPHO1 phosphatase; Q8TCT1; recombinant PHOSPHO1, absorbance phosphatase assay; inhibition, % at 13.3 µM; 290,000 tested, 1.1% active; AID 1565; in the data active = inhibition above about 60%
Wnt act: activators of Wnt/beta-catenin signaling; Wnt/beta-catenin reporter cell assay, activator, plate reader; activation, % at 9.35 µM; 300,000 tested, 1.2% active; AID 743398; in the data active = activation above about 30%, passing the limit was not always enough; inconclusive = no clear call, values can overlap the other calls;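 note: 0% = neutral control wells and 100% = positive control wells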
The depositor's hits bear a star; ? = inconclusive; · = no result given.

SMILES	esBAF inh	APOBEC3A inh	MITF act	APOBEC3G inh	PHOSPHO1 inh	Wnt act
COCCn1c(C(F)(F)F)ccc(NC(=O)c2ccccc2)c1=O	28	0	65	-8	40	17
C[C@@H](NC(=O)C[C@H]1CC[C@@H](NC(=O)c2cccnc2)[C@H](CO)O1)c1ccccc1	-4	·	·	·	·	·
Cc1noc(C)c1S(=O)(=O)Nc1cccc2c1O[C@@H](CN(C)C(=O)NC1CCCCC1)[C@@H](C)CN([C@H](C)CO)C2=O	2	·	·	·	·	·
O=C(Nc1nccs1)c1ccc(COc2ccccc2)o1	52*	1	·	-5	24	0
Nn1cc(-c2ccccc2)nc1SCC(=O)NC1CCS(=O)(=O)C1 (stereo unspecified)	-3	2	·	3	88*	2
CC(C)C#Cc1cnc2c(c1)C(=O)N([C@H](C)CO)C[C@@H](C)[C@@H](CN(C)Cc1ccccn1)O2	-1	·	·	·	·	·
CO[C@H]1CN(C)C(=O)c2ccc(NC(C)=O)cc2OC[C@H](C)N(C(=O)C2CC2)C[C@H]1C	4	·	·	·	·	·
O=C(O)C1Sc2[nH]c(=O)sc2C2c3cc(Cl)ccc3OC(=O)C12 (stereo unspecified)	-1	-3	-6	-4	89*	·
N#Cc1ccc(/C=C(\C(=O)C(=O)O)c2ccc3ccccc3n2)cc1	32	-4	39	-6	34	1
C[C@H](CO)N1C[C@H](C)[C@H](CN(C)S(=O)(=O)c2cccs2)Oc2ccc(NC(=O)CCN3CCOCC3)cc2C1=O	4	·	·	·	·	·
Cc1cccc(/C=C(\C(=O)C(=O)O)c2ccc3ccccc3n2)c1	50*	2	6	-2	12	15
Nc1nc(COc2ccc3ccccc3c2)cs1	59*	0	104*	-11	-12	·
Cc1nc(SCC(=O)c2cccs2)c2oc3ccccc3c2n1	·	4	·	-3	37	71*
O=[N+]([O-])c1cccc(NC(=S)N2CCc3ccccc3C2)c1	58*	0	14	-8	23	5
COc1ccccc1CNC(=O)C[C@H]1C=C[C@@H](NC(=O)CC2CC2)[C@H](CO)O1	-4	·	·	·	·	·
COC(=O)C1=C(C)N(Cc2ccccc2)C(=NCc2ccc(OC)cc2)N[C@H]1c1cccc(F)c1	4	70	-57	37	-37	-16
O=C(COC(=O)c1ccc[nH]c1=O)NCCc1ccc(Cl)cc1Cl	·	1	4	-6	-8	50*
Cn1c(C(=O)NCC2CCCO2)cc2c(=O)n(C)c3ccccc3c21 (stereo unspecified)	-5	-1	-7	-8	3	17
CCc1ccc(N(C(=O)c2ccco2)C(C(=O)NC2CCCC2)c2ccco2)cc1 (stereo unspecified)	50*	1	5	2	·	·
CC(C)CC#Cc1ccc2c(c1)O[C@@H](CN(C)Cc1ccc(F)cc1)[C@@H](C)CN([C@H](C)CO)S2(=O)=O	-3	·	·	·	·	·
Cc1ccc(-c2cc(-c3ccc(Cl)cc3)c(C#N)c(N)n2)o1	·	-1	-6	-9	72*	·
O=C(O)c1ccc(-n2cccc2/C=C2/SC(=O)N(CC(=O)N3CCCC3)C2=O)cc1	2	96	3	85	23	-8
Cc1nc(Nc2ccc(C(=O)O)cc2)sc1-c1ccccc1	·	0	-35	-2	34	1
O=C(Nc1nc(-c2ccc(Cl)cc2)cs1)C1=COCCO1	·	2	99*	-1	·	-2
Cc1ccc(-c2nc3ccccc3[nH]2)cc1NC(=O)c1ccc2c(c1)OCO2	45*	0	28	-5	17	·
SMILES	esBAF inh	APOBEC3A inh	MITF act	APOBEC3G inh	PHOSPHO1 inh	Wnt act
COc1ccccc1N1CCN(/N=C/c2ccc(O)c(O)c2)CC1	·	-5	·	8	37	21
CCOc1ccc(OCc2ccc(C(=O)NCc3ccncc3)o2)cc1	10	-2	10	-4	-10	·
CN1C(=O)c2cc(NS(C)(=O)=O)ccc2OC[C@H]2O[C@H](CC(=O)NCc3ccc(-c4ccccc4)cc3)CC[C@H]21	-1	·	·	·	·	·
COc1ccc(C(=O)CSc2nnc(CNc3ccc(C)cc3C)n2Cc2ccco2)cc1	·	-1	-15	17	91*	·
CC1CCCC(NC(=O)c2ccc3c(c2)OCCO3)C1C (stereo unspecified)	?	-1	71	-1	·	35*
C[C@H](CO)N1C[C@H](C)[C@H](CN(C)C(=O)Nc2ccccc2)OCCCC[C@H](C)Oc2ccc(NC(=O)Nc3cccc4ccccc34)cc2C1=O	6	·	·	·	·	·
C[C@@H]1CN([C@@H](C)CO)C(=O)c2cc(NC(=O)Nc3ccc(F)cc3)ccc2O[C@@H](C)CCCCO[C@H]1CN(C)C(=O)Cc1ccccc1	3	·	·	·	·	·

High-throughput results from PubChem.
